Results: PubChem BioAssay
Active and inactive are the calls of the source.

Assays:
[1] = binders of probe aFSTL3 on microarray, primary screen, stem cell growth factor project, biochemical, small-molecule microarray, fluorescence 635/667 (AID 1064); conditions: higher = more signal;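 further: measures binding of the biotinylated anti-FSTL3 antibody to printed compounds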
[2] = binders from COS7 lysate, DM2A8 probe, primary screen, torsin A project, cell lysate, small-molecule microarray, fluorescence 635/667 (AID 1065); conditions: higher = more signal, COS7 lysate expressing mutant human TOR1A
[3] = binders of probe aFGF2 on microarray, primary screen, stem cell growth factor project, biochemical, small-molecule microarray, fluorescence 635/667 (AID 1067); conditions: higher = more signal;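 further: measures binding of biotinylated aFGF2 protein to printed compounds on slides; z-score merges feature fluorescence and signal-to-noise across triplicate slides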
[4] = binders of probe aFGF10 on microarray, primary screen, stem cell growth factor project, biochemical, small-molecule microarray, fluorescence 635/667 (AID 1071); conditions: higher = more signal;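 further: score merges 667 nm spot intensity and signal to noise from triplicate slides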
[5] = molecular target: Neurogenic locus notch homolog protein 2 (Homo sapiens) (UniProt Q04721); experiment: Notch2 binders on small-molecule microarrays, primary screen, biochemical, small-molecule microarray, 635 nm fluorescence, stem cell growth factors (AID 1073); conditions: Notch2 binding, higher = more signal
Neurogenic locus notch homolog protein 2 (Homo sapiens), sequence (Q04721 whole entry, looked up, canonical isoform): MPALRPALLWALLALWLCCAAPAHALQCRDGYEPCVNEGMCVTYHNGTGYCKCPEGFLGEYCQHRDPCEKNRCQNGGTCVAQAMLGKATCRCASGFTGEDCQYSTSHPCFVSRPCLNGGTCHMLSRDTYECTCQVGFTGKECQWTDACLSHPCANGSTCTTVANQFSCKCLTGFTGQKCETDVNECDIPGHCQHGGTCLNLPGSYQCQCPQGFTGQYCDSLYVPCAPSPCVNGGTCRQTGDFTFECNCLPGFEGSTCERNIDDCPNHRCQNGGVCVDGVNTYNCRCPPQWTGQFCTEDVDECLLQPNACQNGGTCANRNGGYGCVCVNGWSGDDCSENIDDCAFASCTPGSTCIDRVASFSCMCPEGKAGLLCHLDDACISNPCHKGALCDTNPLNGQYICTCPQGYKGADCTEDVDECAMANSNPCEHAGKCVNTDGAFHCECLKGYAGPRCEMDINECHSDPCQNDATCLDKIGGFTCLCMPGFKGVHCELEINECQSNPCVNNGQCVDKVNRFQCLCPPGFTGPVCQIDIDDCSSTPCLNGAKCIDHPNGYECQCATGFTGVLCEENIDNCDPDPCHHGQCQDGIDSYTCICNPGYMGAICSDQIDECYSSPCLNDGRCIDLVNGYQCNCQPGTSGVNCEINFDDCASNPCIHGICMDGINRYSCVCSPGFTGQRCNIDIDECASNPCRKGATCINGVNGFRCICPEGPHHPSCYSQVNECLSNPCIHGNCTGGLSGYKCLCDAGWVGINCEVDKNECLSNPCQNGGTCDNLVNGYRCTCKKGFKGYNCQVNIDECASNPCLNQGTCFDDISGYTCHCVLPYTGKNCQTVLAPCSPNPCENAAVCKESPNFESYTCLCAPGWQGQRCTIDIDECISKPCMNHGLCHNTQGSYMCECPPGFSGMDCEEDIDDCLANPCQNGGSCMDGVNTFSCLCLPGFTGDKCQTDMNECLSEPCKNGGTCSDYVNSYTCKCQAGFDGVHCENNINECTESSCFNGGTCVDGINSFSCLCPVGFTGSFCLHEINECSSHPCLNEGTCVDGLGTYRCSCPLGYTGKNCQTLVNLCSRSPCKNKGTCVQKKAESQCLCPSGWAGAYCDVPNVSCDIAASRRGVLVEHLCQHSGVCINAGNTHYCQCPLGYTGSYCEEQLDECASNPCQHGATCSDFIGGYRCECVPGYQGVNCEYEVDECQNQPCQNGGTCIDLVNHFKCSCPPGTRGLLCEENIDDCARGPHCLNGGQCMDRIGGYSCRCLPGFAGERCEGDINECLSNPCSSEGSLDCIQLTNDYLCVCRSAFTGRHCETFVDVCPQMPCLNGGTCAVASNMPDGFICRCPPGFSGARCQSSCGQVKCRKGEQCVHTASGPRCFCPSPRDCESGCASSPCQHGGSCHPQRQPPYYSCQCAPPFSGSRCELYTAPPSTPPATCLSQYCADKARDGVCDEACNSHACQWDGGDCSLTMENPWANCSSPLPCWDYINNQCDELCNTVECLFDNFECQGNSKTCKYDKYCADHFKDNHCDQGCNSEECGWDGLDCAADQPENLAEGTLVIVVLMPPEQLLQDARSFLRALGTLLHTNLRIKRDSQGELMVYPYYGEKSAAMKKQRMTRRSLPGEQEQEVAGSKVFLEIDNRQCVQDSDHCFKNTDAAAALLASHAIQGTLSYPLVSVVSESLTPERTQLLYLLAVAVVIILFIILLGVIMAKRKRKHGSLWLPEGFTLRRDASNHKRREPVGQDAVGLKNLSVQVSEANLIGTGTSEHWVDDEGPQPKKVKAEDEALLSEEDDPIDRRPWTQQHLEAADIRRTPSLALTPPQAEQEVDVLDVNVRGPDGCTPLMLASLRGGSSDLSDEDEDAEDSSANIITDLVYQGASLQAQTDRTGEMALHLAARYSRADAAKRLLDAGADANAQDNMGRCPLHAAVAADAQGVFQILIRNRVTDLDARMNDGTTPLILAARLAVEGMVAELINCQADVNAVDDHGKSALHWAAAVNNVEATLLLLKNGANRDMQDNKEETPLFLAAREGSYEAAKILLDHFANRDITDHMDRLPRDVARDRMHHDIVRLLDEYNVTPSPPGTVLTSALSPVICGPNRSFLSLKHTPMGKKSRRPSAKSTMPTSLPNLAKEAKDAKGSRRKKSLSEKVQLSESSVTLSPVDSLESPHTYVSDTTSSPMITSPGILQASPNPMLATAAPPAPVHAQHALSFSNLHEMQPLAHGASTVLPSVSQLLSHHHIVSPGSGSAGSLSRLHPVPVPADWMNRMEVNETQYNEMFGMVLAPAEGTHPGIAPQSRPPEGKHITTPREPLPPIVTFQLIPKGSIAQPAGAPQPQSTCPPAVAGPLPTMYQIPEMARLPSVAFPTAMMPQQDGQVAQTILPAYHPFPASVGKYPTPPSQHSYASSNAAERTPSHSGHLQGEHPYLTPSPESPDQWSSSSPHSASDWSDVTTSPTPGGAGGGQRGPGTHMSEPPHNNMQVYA

[6] = molecular target: Pro-neuregulin-1, membrane-bound isoform (Homo sapiens) (UniProt Q02297); experiment: NRG1 binders on small-molecule microarrays, primary screen, psychiatric disease protein project, biochemical, small-molecule microarray, fluorescence 635/667 (AID 1075); conditions: NRG1 binding, 635 nm fluorescence, higher = more signal;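 further: score combines 667 nm spot fluorescence with signal to noise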
Pro-neuregulin-1, membrane-bound isoform (Homo sapiens), sequence (Q02297 whole entry, looked up, the tested form may be a part, canonical isoform): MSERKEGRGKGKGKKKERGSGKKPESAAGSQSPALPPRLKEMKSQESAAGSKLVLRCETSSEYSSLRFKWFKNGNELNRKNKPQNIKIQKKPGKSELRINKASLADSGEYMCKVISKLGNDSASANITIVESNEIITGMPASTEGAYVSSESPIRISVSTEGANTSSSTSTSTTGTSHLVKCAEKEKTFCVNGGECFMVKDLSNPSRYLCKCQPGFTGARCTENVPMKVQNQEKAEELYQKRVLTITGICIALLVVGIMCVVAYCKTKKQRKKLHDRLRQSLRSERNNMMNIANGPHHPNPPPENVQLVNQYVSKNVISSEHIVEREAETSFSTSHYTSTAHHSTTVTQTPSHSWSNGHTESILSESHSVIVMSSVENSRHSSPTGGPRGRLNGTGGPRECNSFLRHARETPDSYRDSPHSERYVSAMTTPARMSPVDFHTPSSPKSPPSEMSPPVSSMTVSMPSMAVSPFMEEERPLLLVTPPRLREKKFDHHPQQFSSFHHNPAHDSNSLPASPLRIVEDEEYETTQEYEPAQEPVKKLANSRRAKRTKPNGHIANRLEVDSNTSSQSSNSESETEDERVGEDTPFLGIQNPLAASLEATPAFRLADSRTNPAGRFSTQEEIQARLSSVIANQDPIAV

[7] = test system: Neuregulin-1 EGF-like domain; experiment: binders of neuregulin-1 EGF-like domain, primary screen, biochemical, small-molecule microarray, 635 nm fluorescence (AID 1081); conditions: small-molecule microarray binding, higher = more signal;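 further: binding of the protein to compounds printed on small-molecule microarray slides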
[8] = FRG1 promoter luciferase signal modulators, primary screen, FRG1 inhibition for FSHD, cell-based, C2C12 myotubes, firefly/Renilla luciferase, luminescence (AID 1084); conditions: higher = more signal, called active from +8 up or from −8 down
[9] = binders of probe aFST on microarray, primary screen, stem cell growth factor project, biochemical, small-molecule microarray, fluorescence 635/667 (AID 1086); conditions: higher = more signal;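 further: score merges 667 nm fluorescence with signal-to-noise of each printed compound spot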
[10] = binders of probe aHhip on microarray, primary screen, stem cell growth factor project, biochemical, small-molecule microarray, fluorescence 635/667 (AID 1087); conditions: higher = more signal;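 further: score merges spot fluorescence at 667nm with spot signal to noise ratio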
[11] = test system: PRMT1 (protein arginine N-methyltransferase 1); experiment: PRMT1 binders on small-molecule microarrays, primary screen, biochemical, small-molecule microarray, 635 nm fluorescence (AID 1088); conditions: small-molecule microarray binding, higher = more signal;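 further: binding of Prmt1 protein to compounds spotted on small-molecule microarray slides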
[12] = yeast growth modulation, basal conditions, primary screen, YJM789 clinical isolate, OD600, 24 h (AID 1089);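 further: growth of clinical yeast isolate S. cerevisiae YJM 789 seeded 1000 cells per well; test concentration not given here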; conditions: S. cerevisiae YJM789 growth, higher = more signal, called active from +8 up or from −8 down
[13] = fission yeast growth modulation, primary screen, strain 972, OD600, 24 h, no modulator (AID 1090);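 further: basal condition with compound alone and no growth modifier present; test concentration not given here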; conditions: S. pombe 972 growth, higher = more signal, called active from +8 up or from −8 down
[14] = S. cerevisiae growth modulation with rapamycin, primary screen, strain BY4716, OD600, 96 h (AID 1091); conditions: higher = more signal, called active from +8 up or from −8 down; further: test concentration not given here
[15] = molecular target: Torsin-1A-interacting protein 2 (Homo sapiens) (UniProt Q8NFQ8); experiment: LULL1 binders on small-molecule microarray, primary screen, cell lysate, human LULL1 lysate, 635/667 nm fluorescence (AID 1092); conditions: hLULL1 lysate binding, 635 nm fluorescence, higher = more signal;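 further: probe is lysate of COS7 cells overexpressing human LULL1; score merges per-feature 667 nm fluorescence with signal-to-noise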
Torsin-1A-interacting protein 2 (Homo sapiens), sequence (Q8NFQ8 whole entry, looked up): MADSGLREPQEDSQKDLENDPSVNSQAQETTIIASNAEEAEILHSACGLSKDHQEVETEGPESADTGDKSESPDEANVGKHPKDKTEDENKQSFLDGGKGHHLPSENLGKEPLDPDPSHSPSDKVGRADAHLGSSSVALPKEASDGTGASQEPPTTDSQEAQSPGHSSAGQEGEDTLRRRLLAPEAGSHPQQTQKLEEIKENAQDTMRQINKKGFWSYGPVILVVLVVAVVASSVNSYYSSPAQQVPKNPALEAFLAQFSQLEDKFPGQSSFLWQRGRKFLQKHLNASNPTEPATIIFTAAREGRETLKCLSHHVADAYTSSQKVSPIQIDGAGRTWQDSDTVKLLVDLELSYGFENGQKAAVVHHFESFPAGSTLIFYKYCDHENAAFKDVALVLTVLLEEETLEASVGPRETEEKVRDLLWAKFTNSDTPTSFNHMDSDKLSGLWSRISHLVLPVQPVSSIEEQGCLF

[16] = E. coli growth modulation, two-sided OD650, primary screen, E. coli filamentation project, strain DRC41, 24 h (AID 1093); conditions: OD650, 24 h, higher = more signal, called active from +8 up or from −8 down;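 further: MC1000 strain lacking acrAB efflux and sulA so SOS filamentation is blocked; test concentration not given here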
[17] = small-molecule microarray binders of probe aLefty2, primary screen, biochemical, biotinylated probe, 635/667 nm fluorescence (AID 1094); conditions: higher = more signal;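 further: score merges spot fluorescence near 667 nm with spot signal-to-noise ratio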
[18] = test system: Noggin (protein binding on small-molecule microarray); experiment: Noggin binders on small-molecule microarray, primary screen, biochemical, 635/667 nm fluorescence (AID 1095); conditions: 635 nm fluorescence, higher = more signal;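 further: score merges 667 nm feature fluorescence with signal to noise over triplicate slides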
[19] = molecular target: Neurogenic locus notch homolog protein 3 (Homo sapiens) (UniProt Q9UM47); experiment: NOTCH3 binders on small-molecule microarray, primary screen, biochemical, 635/667 nm fluorescence (AID 1096); conditions: NOTCH3 binding, 635 nm fluorescence, higher = more signal
[20] = small-molecule microarray binders of probe aEGFR, primary screen, biochemical, biotinylated probe, 635/667 nm fluorescence (AID 1097); conditions: higher = more signal;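 further: probe is a biotinylated anti-EGFR antibody binding compounds printed on slides; score combines fluorescence near 667 nm and signal to noise of each spot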

| Structure (SMILES) | composite z-score [1] | composite z-score [2] | composite z-score [3] | composite z-score [4] | composite z-score [5] | composite z-score [6] | composite z-score [7] | z-score [8] | composite z-score [9] | composite z-score [10] | composite z-score [11] | z-score [12] | z-score [13] | z-score [14] | composite z-score [15] | z-score [16] | composite z-score [17] | composite z-score [18] | composite z-score [19] | composite z-score [20] |
| --- | --- | --- | --- | --- | --- | --- | --- | --- | --- | --- | --- | --- | --- | --- | --- | --- | --- | --- | --- | --- |
| COC(=O)[C@H](C)NC(=O)CCC1CC(OC(=O)NCc2cccc3ccccc23)CC2(CCCC(COC(=O)NCCCN3CCCC3=O)O2)O1 (stereo not given in full) | -0.669 | -0.158 | -0.141 | 0.119 | 1.43 | 0.567 | 0.925 | -3.13 (inactive) | 1.01 | 0.208 | 1.58 | 0.691 (inactive) | 1.05 (inactive) | 0.187 (inactive) | 1.89 | -1.25 (inactive) | 0.0598 | 0.79 | 1.14 | 0.074 |
| C=CC[C@@H]1C=C[C@H](ON=C(C)CCN2CCCCc3nc(C)c(C)cc32)[C@@H](CO)O1 | 0.407 | 1.57 | -0.0704 | 0.129 | 0.145 | 0.37 | 0.899 | 0.389 (inactive) | 0.238 | 0.0053 | 1.47 | -1.19 (inactive) | 0.805 (inactive) | -0.508 (inactive) | 1.77 | -0.0376 (inactive) | -0.0769 | 1.21 | 0.67 | 0.044 |
| C=CC[C@@H]1C=C[C@H](Oc2ccc(C)cc2)[C@@H](COC(=O)NCc2cccc3ccccc23)O1 | -0.406 | 0.012 | -0.144 | 0.655 | -0.141 | 0.528 | 0.724 | -0.446 (inactive) | -0.174 | -0.251 | 0.261 | 0.697 (inactive) | -0.341 (inactive) | 0.774 (inactive) | 0.557 | -0.61 (inactive) | -0.116 | 0.725 | -0.0971 | -0.136 |
| CC(CCC(=O)OC[C@H]1O[C@H](C#Cc2ccccc2)C=C[C@@H]1Oc1ccc(C)cc1)=NOC(C)CN1CCCc2nc(C)c(C)cc21 (stereo not given in full) | -0.293 | 0.0877 | -0.0783 | 0.413 | 0.869 | 0.617 | 0.684 | 0.517 (inactive) | 0.69 | -0.0319 | 1.33 | 2.01 (inactive) | -1.77 (inactive) | -0.49 (inactive) | 1.5 | 0.915 (inactive) | -0.0849 | 0.538 | 0.894 | -0.0267 |
| CCCNC(=O)OC[C@H]1O[C@H](CCON=C[C@@H](C)[C@H](OCc2ccccc2)C(C)C)C=C[C@@H]1Oc1ccc(OC)cc1 | -0.273 | 0.729 | -0.161 | 0.416 | -0.566 | -0.645 | -0.814 | -0.748 (inactive) | -0.307 | -0.0346 | -0.295 | -2.24 (inactive) | -1.52 (inactive) | -0.25 (inactive) | -0.605 | -1.13 (inactive) | -0.0753 | -0.0593 | -0.942 | -0.141 |
